Assay results: PubChem BioAssay (NCATS)
Values without a mark were called inactive. Records with an inconclusive call do not appear. Entries that show only a call come without a potency. Active and inactive are the calls of the source. Unless noted, calls follow the shape of the dose curve; as a rule, active = well fitted curve in the direction sought with a large enough effect; inconclusive = small, poorly fitted or top-dose-only effect, or another doubt; inactive = no such curve, though single readings can be large; an effect the other way counts as inactive or inconclusive. Where a SMILES comes first, the peptide text is derived from it.

Legend:
[1] = molecular target: Cytochrome P450 1A2 (Homo sapiens) (UniProt P05177); test: p450-cyp1a2 (AID 410; calls by dose curve; also: potency is read from the fitted curve at half-maximal effect)
Cytochrome P450 1A2 (Homo sapiens), sequence (P05177 whole entry, looked up): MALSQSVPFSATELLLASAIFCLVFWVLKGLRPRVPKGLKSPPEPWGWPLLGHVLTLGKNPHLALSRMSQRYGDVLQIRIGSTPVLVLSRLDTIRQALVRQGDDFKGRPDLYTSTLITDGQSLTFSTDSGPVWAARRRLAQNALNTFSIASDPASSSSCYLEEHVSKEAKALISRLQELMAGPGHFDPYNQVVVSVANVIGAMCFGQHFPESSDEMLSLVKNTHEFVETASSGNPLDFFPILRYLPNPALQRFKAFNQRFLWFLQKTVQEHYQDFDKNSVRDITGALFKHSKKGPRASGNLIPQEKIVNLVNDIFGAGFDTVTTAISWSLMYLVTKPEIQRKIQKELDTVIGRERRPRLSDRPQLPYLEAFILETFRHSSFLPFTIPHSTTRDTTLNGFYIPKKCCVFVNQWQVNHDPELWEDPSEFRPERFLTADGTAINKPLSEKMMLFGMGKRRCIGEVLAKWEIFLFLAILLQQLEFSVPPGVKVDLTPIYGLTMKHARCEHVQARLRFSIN
In short: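 20nM CYP1A2, 100uM Luciferin-ME (=Km), 100mM KPO4; cpd 10 min RT; +NADPH regen, 60 min RT; stop/detect 20 min; luminescence. Normalized to furafylline 57 uM = full inhibition.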

[2] = molecular target: Glucocorticoid receptor (Homo sapiens) (UniProt P04150); test: GR-GFP Redistribution (AID 450;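 active = compounds whose dose series gives a full or clear partial fitted curve of increased nuclear translocation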; also: potency is read from the fitted curve at half-maximal effect)
Glucocorticoid receptor (Homo sapiens), sequence (P04150 whole entry, looked up, the tested form may be a part): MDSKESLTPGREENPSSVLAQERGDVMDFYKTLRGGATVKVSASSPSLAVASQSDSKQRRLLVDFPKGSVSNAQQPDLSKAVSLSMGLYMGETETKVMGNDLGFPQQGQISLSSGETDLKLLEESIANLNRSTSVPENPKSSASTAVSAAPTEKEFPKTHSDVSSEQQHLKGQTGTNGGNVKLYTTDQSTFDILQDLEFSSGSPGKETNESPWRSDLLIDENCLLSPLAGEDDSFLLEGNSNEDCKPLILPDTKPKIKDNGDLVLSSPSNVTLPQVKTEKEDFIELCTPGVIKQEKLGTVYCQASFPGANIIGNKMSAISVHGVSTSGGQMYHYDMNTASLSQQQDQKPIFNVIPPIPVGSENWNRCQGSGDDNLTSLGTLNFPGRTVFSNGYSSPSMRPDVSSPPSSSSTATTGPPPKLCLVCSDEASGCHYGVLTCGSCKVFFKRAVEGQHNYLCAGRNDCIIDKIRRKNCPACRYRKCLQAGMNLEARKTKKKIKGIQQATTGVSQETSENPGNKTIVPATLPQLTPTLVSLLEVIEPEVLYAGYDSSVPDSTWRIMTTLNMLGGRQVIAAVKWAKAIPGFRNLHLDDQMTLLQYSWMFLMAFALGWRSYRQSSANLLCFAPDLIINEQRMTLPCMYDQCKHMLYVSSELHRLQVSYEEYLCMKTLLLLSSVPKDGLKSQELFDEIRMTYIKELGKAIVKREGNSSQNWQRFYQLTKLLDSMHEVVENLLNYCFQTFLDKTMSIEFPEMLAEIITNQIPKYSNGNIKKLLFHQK

[3] = molecular target: Glucocorticoid receptor (Homo sapiens) (UniProt P04150); test: GR-EFC Redistribution (AID 451; calls by dose curve; also: potency is read from the fitted curve at half-maximal effect); settings: CHO-K1 GR-EFC translocation, beta-gal luminescence, 2 h
In short: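 Translocation of GR-ED fusion to nuclear EA restores b-gal, read by luminescence after 1 h room-temperature detection. Engineered CHO-K1 biosensor cells, 1,000/well, exposed 2 h at 37 C to titrations up to 46 uM final.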

[4] = molecular target: Mitogen-activated protein kinase 10 (Mus musculus) (UniProt Q61831); test: JNK3 AlphaScreen Assay (AID 530; active = well fitted curve in either direction with a large enough effect, not every such curve was filed as active;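 also: kinase came from lysate of stimulated human HepG2 cells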; also: potency is read from the fitted curve at half-maximal effect)
In short: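 Kinase buffer: 20 mM Tris-HCl pH 7.6, 10 mM MgCl2, 1 mM DTT, 0.1 mM Na3VO4, 0.01% Tween-20; ATP 10 uM. Substrate biotin-GST-cJun(1-79), enzyme from activated HepG2 lysates. Detection by Ser73 phospho-antibody AlphaScreen.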

[5] = molecular target: Cytochrome P450 2C9 (Homo sapiens) (UniProt P11712); test: qHTS Assay for Inhibitors and Substrates of Cytochrome P450 2C9 (AID 883); also: nearly all actives have a fitted effect of over 60% in size; also: potency is read from the fitted curve at half-maximal effect
Cytochrome P450 2C9 (Homo sapiens), sequence (P11712 whole entry, looked up): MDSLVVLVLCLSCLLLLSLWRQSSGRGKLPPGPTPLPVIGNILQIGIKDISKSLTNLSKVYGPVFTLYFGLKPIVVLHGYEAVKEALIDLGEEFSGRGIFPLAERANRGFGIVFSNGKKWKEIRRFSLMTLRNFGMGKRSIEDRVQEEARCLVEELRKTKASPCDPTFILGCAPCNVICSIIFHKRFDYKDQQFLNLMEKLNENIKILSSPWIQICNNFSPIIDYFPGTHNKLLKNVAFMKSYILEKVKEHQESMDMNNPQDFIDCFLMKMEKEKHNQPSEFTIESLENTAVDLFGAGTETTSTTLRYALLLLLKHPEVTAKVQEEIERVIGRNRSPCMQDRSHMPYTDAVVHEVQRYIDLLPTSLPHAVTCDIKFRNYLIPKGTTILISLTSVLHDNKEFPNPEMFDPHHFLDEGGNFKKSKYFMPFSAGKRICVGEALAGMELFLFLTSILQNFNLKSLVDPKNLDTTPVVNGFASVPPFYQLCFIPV
In short: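 Turnover of Luciferin-H (100uM, KM) by 10nM human CYP2C9 was measured over 60 min at 37C with NADPH regeneration; inhibitors and some substrates reduce luminescence. Data normalized to sulphaphenazole 57uM.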

[6] = molecular target: Cytochrome P450 3A4 (Homo sapiens) (UniProt P08684); test: qHTS Assay for Inhibitors and Substrates of Cytochrome P450 3A4 (AID 884); also: nearly all actives have a fitted effect of over 50% in size; also: potency is read from the fitted curve at half-maximal effect
Cytochrome P450 3A4 (Homo sapiens), sequence (P08684 whole entry, looked up): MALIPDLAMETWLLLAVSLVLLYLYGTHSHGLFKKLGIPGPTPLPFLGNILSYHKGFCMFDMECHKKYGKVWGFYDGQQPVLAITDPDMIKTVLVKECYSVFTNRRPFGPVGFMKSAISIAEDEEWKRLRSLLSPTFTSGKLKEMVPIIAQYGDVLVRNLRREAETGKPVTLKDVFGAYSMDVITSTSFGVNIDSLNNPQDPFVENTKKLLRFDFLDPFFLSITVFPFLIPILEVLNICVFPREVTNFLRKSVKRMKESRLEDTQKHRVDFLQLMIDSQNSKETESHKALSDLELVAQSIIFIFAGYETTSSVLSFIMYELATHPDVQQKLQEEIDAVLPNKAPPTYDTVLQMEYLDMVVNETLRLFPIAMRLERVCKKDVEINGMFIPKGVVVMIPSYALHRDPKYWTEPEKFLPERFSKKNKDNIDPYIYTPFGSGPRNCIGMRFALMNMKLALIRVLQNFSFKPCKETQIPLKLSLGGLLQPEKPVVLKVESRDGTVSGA
In short: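 Luminescent readout of luciferin produced by CYP3A4 (20 nM) dealkylation of Luciferin-PPXE, 25 uM (its KM). NADPH-driven reaction ran 60 min at RT after 10 min compound preincubation; data scaled to 57 uM ketoconazole as 100% inhibition.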

[7] = molecular target: Cytochrome P450 3A4 (Homo sapiens) (UniProt P08684); test: qHTS Assay for Activators of Cytochrome P450 3A4 (AID 885); also: nearly all actives have a fitted effect of over 65% in size
In short: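 CYP3A4 activity: Luciferin-PPXE O-dealkylation, 25uM substrate, 200mM KPO4, RT throughout. Read-out is luciferase luminescence; higher values reflect activation.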

[8] = molecular target: Cytochrome P450 2D6 (Homo sapiens) (UniProt P10635); test: qHTS Assay for Inhibitors and Substrates of Cytochrome P450 2D6 (AID 891); also: nearly all actives have a fitted effect of over 60% in size; also: potency is read from the fitted curve at half-maximal effect
Cytochrome P450 2D6 (Homo sapiens), sequence (P10635 whole entry, looked up): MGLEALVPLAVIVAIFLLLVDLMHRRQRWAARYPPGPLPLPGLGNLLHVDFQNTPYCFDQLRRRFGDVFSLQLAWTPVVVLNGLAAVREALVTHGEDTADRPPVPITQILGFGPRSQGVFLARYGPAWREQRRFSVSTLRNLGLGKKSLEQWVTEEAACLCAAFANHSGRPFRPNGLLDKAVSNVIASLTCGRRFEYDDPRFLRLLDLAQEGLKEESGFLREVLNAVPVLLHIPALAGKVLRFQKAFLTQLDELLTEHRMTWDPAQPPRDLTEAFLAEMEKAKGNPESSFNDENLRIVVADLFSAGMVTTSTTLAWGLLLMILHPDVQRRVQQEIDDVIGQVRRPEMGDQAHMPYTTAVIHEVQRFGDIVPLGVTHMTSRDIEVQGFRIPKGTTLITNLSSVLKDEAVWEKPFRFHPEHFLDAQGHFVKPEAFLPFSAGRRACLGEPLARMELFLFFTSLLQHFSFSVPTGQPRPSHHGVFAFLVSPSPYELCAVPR
In short: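 Luminescent read-out of luciferin formed by 5 nM human CYP2D6 demethylating 30 uM Luciferin-ME EGE (Km level) over 60 min at room temperature after NADPH regeneration addition. Data normalized to full inhibition by 1.43 uM quinidine.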

[9] = molecular target: Cytochrome P450 2C19 (Homo sapiens) (UniProt P33261); test: qHTS Assay for Inhibitors and Substrates of Cytochrome P450 2C19 (AID 899); also: nearly all actives have a fitted effect of over 60% in size; also: potency is read from the fitted curve at half-maximal effect
Cytochrome P450 2C19 (Homo sapiens), sequence (P33261 whole entry, looked up): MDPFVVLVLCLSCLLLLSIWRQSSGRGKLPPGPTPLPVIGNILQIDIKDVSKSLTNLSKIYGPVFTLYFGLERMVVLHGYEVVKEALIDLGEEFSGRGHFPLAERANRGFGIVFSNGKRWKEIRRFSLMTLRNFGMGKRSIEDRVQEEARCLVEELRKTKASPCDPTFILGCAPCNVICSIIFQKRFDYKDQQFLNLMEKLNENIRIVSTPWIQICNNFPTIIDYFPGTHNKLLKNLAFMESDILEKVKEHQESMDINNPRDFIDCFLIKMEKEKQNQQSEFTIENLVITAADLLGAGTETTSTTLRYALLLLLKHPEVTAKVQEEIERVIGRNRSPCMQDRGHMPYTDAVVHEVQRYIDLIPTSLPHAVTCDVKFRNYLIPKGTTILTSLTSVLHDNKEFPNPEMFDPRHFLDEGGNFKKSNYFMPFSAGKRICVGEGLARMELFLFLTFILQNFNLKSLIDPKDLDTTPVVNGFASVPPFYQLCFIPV
In short: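 Reactions contain 5nM enzyme, 10uM Luciferin-H EGE (KM) and 50mM KPO4; compound preincubates 10 min at 37C, NADPH regeneration starts turnover for 60 min. Luminescence after detection reagent gives activity.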

[10] = molecular target: DNA dC->dU-editing enzyme APOBEC-3G (Homo sapiens) (UniProt Q9HC16); test: qHTS for inhibitors of Vif-A3G interactions: Validation (AID 588379)
DNA dC->dU-editing enzyme APOBEC-3G (Homo sapiens), sequence (Q9HC16 whole entry, looked up): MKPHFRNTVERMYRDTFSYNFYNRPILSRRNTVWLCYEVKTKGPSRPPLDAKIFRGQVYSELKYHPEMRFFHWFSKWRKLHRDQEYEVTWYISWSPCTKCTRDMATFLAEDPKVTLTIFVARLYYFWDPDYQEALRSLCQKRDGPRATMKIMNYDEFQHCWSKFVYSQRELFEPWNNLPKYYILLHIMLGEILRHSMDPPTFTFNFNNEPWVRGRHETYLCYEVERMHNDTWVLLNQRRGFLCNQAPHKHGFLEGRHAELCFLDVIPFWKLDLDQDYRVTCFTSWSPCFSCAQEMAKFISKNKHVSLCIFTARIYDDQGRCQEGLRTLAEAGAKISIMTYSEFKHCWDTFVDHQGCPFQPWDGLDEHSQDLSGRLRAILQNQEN
In short: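 Yellow fluorescence (Ex 488, Em 500-530) of Vif-coexpressing HeLa A3G-eYFP cells, scanned by Acumen cytometer, reports blocked A3G degradation. Cells plated at 700/well overnight at 37 deg C before compound addition, then a further overnight compound incubation at 37 deg C.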

[11] = molecular target: 3',5'-cyclic-AMP phosphodiesterase 4B (Homo sapiens) (UniProt Q07343); test: qHTS Assay for Inhibitors of PDE-IV (AID 607; active = well fitted activation curve with a large enough effect in the main read-out, with a control signal flat, not every such curve was filed as active)
3',5'-cyclic-AMP phosphodiesterase 4B (Homo sapiens), sequence (Q07343 whole entry, looked up): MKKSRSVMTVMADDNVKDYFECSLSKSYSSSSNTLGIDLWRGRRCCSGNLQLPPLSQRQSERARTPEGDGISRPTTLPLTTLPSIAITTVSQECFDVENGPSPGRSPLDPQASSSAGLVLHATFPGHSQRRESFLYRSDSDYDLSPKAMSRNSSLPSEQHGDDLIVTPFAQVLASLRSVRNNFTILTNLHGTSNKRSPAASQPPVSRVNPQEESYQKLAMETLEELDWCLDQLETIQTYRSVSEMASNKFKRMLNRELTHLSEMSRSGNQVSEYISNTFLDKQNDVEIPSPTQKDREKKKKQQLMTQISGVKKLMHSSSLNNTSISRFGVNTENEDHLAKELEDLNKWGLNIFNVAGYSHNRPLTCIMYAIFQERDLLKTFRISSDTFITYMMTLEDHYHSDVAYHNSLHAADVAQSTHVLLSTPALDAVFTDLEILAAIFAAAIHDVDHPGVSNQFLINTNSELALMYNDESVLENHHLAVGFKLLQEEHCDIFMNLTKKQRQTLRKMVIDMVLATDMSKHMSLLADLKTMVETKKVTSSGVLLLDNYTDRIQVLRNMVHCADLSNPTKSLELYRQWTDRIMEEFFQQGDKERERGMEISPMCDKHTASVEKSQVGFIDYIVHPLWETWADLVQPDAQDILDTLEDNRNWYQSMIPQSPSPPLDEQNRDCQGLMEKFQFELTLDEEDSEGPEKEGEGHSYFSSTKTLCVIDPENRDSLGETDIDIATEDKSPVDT
In short: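 ACTOne HEK293 cells carry a modified cAMP-gated CNG channel and express endogenous PDE4; plated 1000 cells/well, compounds up to 22.9 uM final. Membrane-potential dye fluorescence (ex 535/em 590) was read; parental cells received 10 uM forskolin + 100 uM RO 20-1724.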

| SMILES | Potency [1] | Potency [2] [µM] | Potency [3] [µM] | Potency [4] | Potency [5] | Potency [6] | Potency [7] | Potency [8] | Potency [9] | outcome [10] | Potency [11] |
| --- | --- | --- | --- | --- | --- | --- | --- | --- | --- | --- | --- |
| COc1ccccc1-c1cc(=O)c2cc(O)ccc2o1 | 0.2 µM (active) | > 46 | > 46 | inactive | inactive | 12.6 µM (active) | inactive | inactive | 0.398 µM (active) | inactive |  |
| CC(=O)[C@H]1[C@H]2[C@H](C(=O)[C@@H]3OC[C@H]2O3)[C@@H]2c3ccccc3C=CN12 | 31.6 µM (active) | > 46 | > 46 | inactive |  |  |  |  |  |  | inactive |
| N[C@@H](Cc1c[nH]c2ccccc12)C(=O)NCC(=O)O (H-Trp-Gly-OH) | inactive | > 46 | > 46 | inactive | inactive |  |  | inactive | inactive |  | inactive |
| COc1ccc2c(=O)cc(-c3ccc(O)cc3)oc2c1 | 0.0794 µM (active) | > 46 | > 46 | inactive | 6.31 µM (active) |  | inactive |  | 7.94 µM (active) | inactive | inactive |
| CC1=CC(=O)CC(C)(C)[C@@]1(O)/C=C\C(C)=C\C(=O)O | inactive | > 46 | > 46 | inactive | inactive |  |  | inactive | inactive |  | inactive |
| CN1CCc2cc3c(cc2C(=O)Cc2ccc4c(c2C1)OCO4)OCO3 | 39.8 µM (active) | > 46 | > 46 | inactive | inactive |  | inactive | 0.0501 µM (active) | 10 µM (active) | inactive |  |
| CC1(C)[C@@H](O)CC[C@@]2(C)[C@H]1CC[C@]1(C)[C@H]2C(=O)C=C2[C@@H]3C[C@@](C)(C(=O)O)CC[C@]3(C)CC[C@@]21C | inactive | > 46 | > 46 | inactive | inactive |  |  | inactive | inactive |  | inactive |
| C=C1CC[C@@H]2[C@](C)(CC[C@@H](O)[C@]2(C)CO)[C@@H]1C/C=C1/C(=O)OC[C@H]1O | inactive | > 46 | > 46 | inactive | inactive |  |  | inactive | inactive |  | inactive |
| CCCCCCCCCCCCCCCCOC[C@@H](COCC(F)(F)F)OP(=O)(O)OCO | inactive | > 46 | > 46 | inactive |  |  |  |  |  |  | inactive |
| C=CC1=C(C)C2=Cc3c(C=C)c(C)c4[n]3[Sn+2][n]3c(c(C)c(CCC(=O)O)c3=CC3=NC(=C4)C(C)=C3CCC(=O)O)=CC1=N2 | 39.8 µM (active) | > 46 | > 46 | 1 µM [activator] (active) |  |  |  | 1.26 µM (active) |  | inactive |  |
| COc1ccc2c(=O)cc(-c3ccccc3)oc2c1O | 0.0158 µM (active) | > 46 | > 46 | inactive | 15.8 µM (active) |  | inactive | inactive | 5.01 µM (active) | inactive | inactive |
| COc1ccccc1C[C@@H](Cc1nc2ccccc2[nH]1)c1nc2ccccc2[nH]1 | 10 µM (active) | > 46 | > 46 | inactive | 12.6 µM (active) |  |  | 0.01 µM (active) | 1.58 µM (active) |  | inactive |
| COc1ccc(-c2cc(=O)c3ccc(O)cc3o2)cc1 | 0.158 µM (active) | > 46 | > 46 | inactive |  | 7.94 µM (active) | inactive |  | 3.16 µM (active) | inactive |  |
| Cn1ccc(O)c(C#N)c1=O | inactive | > 46 | > 46 | inactive | inactive | inactive |  | inactive | inactive | inactive | inactive |
| COc1cc2oc(-c3ccccc3)cc(=O)c2cc1O | 1 µM (active) | > 46 | > 46 | inactive | inactive | inactive |  |  |  | inactive | inactive |
| COc1ccccc1-c1oc2ccccc2c(=O)c1OC | 0.2 µM (active) | > 46 | > 46 | inactive | 25.1 µM (active) |  | inactive | inactive | 7.94 µM (active) | inactive |  |
| O=c1c2ccccc2oc2cc(O)c([C@@H]3COC[C@@H](CO)[C@@H](O)[C@@H](O)[C@H]3O)c(O)c12 | inactive | > 46 | > 46 | inactive | inactive |  |  | inactive | inactive |  | inactive |
| O=c1cc(-c2ccc(O)cc2O)oc2ccccc12 | 1.26 µM (active) | > 46 | > 46 | inactive | 5.01 µM (active) | 3.16 µM (active) | inactive | inactive |  | inactive | inactive |

| SMILES | Potency [1] | Potency [2] [µM] | Potency [3] [µM] | Potency [4] | Potency [5] | Potency [6] | Potency [7] | Potency [8] | Potency [9] | outcome [10] | Potency [11] |
| --- | --- | --- | --- | --- | --- | --- | --- | --- | --- | --- | --- |
| CC(=O)Oc1cc(OC(C)=O)c2c(=O)cc(-c3ccc(OC(C)=O)c(OC(C)=O)c3)oc2c1 | 3.16 µM (active) | > 46 | > 46 | 10 µM (active) | inactive |  | inactive |  | inactive | inactive | inactive |
| O=c1cc(-c2ccccc2O)oc2cc(O)cc(O)c12 | 0.251 µM (active) | > 46 | > 46 | inactive | 5.01 µM (active) |  | inactive |  | 3.98 µM (active) | inactive | inactive |
| COc1ccc2oc(-c3ccccc3)c(OC)c(=O)c2c1 | 0.501 µM (active) | > 46 | > 46 | inactive | 25.1 µM (active) |  | inactive |  |  | inactive | inactive |
| COc1cc2c(cc1OC)C(=O)N(C)CC2 | 2 µM (active) | > 46 | > 46 | inactive | inactive | inactive |  | inactive | inactive | inactive |  |
| C=C(CO)[C@H]1Cc2c(ccc3c2O[C@H]2COc4cc(OC)c(OC)cc4[C@@H]2C3=O)O1 | inactive | > 46 | > 46 | inactive | inactive |  |  | inactive |  |  | inactive |
| COc1cccc(-c2cc(=O)c3cc(O)ccc3o2)c1 | 1.58 µM (active) | > 46 | > 46 | inactive |  | 15.8 µM (active) | inactive | inactive | 25.1 µM (active) | inactive | inactive |
| O=C(CCc1ccc(O)cc1)c1c(O)cc(O)cc1O[C@@H]1O[C@@H](CO)[C@@H](O)[C@@H](O)[C@H]1O | inactive | > 46 | > 46 | inactive | 31.6 µM (active) |  |  | inactive |  |  | inactive |
| C=C1CC[C@@H](O)C/C1=C/C=C1\CCC[C@]2(C)[C@@H]1CC[C@H]2[C@@H](C)CCCC(C)C | inactive | > 46 | > 46 | inactive | inactive |  |  | inactive | inactive |  | inactive |
| COc1ccc(OC)c([C@H]2Nc3ccccc3NC3=C2C(=O)CC(C)(C)C3)c1Br | 20 µM (active) | > 46 | > 46 | inactive | 31.6 µM (active) |  |  | inactive | 3.16 µM (active) |  | inactive |
| O=c1cc(-c2cccc(O)c2O)oc2ccccc12 | 1 µM (active) | > 46 | > 46 | 3.98 µM (active) | 12.6 µM (active) |  | inactive |  |  | inactive |  |
| CC(=O)O[C@H]1CC[C@@]2(C)[C@@H](CC[C@@]3(C)[C@H]2C(=O)C=C2[C@H]4C[C@](C)(C(=O)OCCN5CCCCC5)CC[C@]4(C)CC[C@@]23C)C1(C)C | inactive | > 46 | > 46 | inactive | inactive |  |  | inactive | inactive |  | inactive |
| O=c1cc(-c2ccccc2O)oc2c1ccc1ccccc12 | 0.501 µM (active) | > 46 | > 46 | inactive | inactive |  | inactive | inactive |  | inactive | inactive |
| Cc1ccc2oc(-c3ccccc3)c(O)c(=O)c2c1 | 0.398 µM (active) | > 46 | > 46 |  | inactive | inactive |  | inactive | inactive | inactive | inactive |
| COc1ccc(-c2coc3cc(O[C@@H]4O[C@@H](CO)[C@@H](O)[C@@H](O)[C@H]4O)cc(O)c3c2=O)cc1 | inactive | > 46 | > 46 | inactive | inactive |  |  | inactive | inactive |  |  |
| O=c1cc(-c2ccccc2)oc2cc(O[C@H]3O[C@H](CO)[C@@H](O)[C@H](O)[C@@H]3O)c(O)c(O)c12 | inactive | > 46 | > 46 |  | inactive |  |  | inactive | inactive |  |  |
| CC1(C)CCC[C@@]2(C)[C@@H]1CC[C@]1(C)OC(=O)C[C@@H]21 | inactive | > 46 | > 46 | inactive |  |  |  | inactive | 15.8 µM (active) |  |  |
| CC[C@@H]1[C@H]2CCCCN3[C@@H]2[C@@H](C[C@H]3[C@@H]2C[C@H](C)C(=O)O2)[C@@H]2[C@H]1OC(=O)[C@H]2C | 25.1 µM (active) | > 46 | > 46 | inactive | inactive |  |  |  | inactive |  | inactive |
| C[C@@H]1C[C@@]2(C)Oc3ccccc3[C@H]3OC[C@]1(COC(=O)Nc1ccccc1)[C@@H](C)[C@@H]32 | 15.8 µM (active) | > 46 | > 46 |  | 20 µM (active) |  |  | inactive | 10 µM (active) |  |  |
